HP1b chromo inh: HP1-beta chromodomain-methylated histone interaction inhibition; actives 0.56% (n = 390,000); AID 540317; Potency, µM (titrated, usually from 114 µM), without a hit: at the highest dose activity change, negative = inhibition, hits mostly inhibitors; AlphaScreen HP1-beta / biotin-H3K9me3 peptide binding; P83916; also: nearly all actives have a fitted effect of over 70% in size
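Compound inhibition of the preformed complex between 50 nM HP1-beta and 50 nM biotinylated H3K9me3 peptide was read by AlphaScreen. Buffer was PBS pH 7.4 with 0.01% Tween-20. Incubations ran 30 min at room temperature, with 10 ug/mL donor/acceptor beads.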
G9a block: G9a (human) methyltransferase inhibition; Q96KQ7; G9a H3K9 monomethylation, AlphaScreen, 2 h; Potency, µM (doses to about 102 µM), for the others: top-dose activity, negative = inhibition, most hits filed as inhibitors; actives 8.8% (n = 350,000); AID 504332; also: % is scaled to controls: 0 for no effect and ±100 for the full control effect; nearly all actives have a fitted effect of over 75% in size
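AlphaScreen detection with an anti-monomethyl H3K9 antibody quantified product after a 2 h room-temperature reaction containing 500 nM biotinylated H3K9 peptide, 20 µM SAM and 20 nM enzyme, which had been preincubated 15 min with compound.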
L3MBTL1 block: blocks human L3MBTL1 | Potency, µM (top dose mostly 57.1 µM), for the others: at the top dose activity, negative = inhibition, usual class: inhibitors | AlphaScreen L3MBTL1–H3K9me1 peptide binding | actives 0.66% (n = 230,000) | Q9Y468 | AID 485360; also: % is scaled to controls: 0 for no effect and ±100 for the full control effect; nearly all actives have a fitted effect of over 60% in size
Target sequence (Q9Y468 whole entry, looked up): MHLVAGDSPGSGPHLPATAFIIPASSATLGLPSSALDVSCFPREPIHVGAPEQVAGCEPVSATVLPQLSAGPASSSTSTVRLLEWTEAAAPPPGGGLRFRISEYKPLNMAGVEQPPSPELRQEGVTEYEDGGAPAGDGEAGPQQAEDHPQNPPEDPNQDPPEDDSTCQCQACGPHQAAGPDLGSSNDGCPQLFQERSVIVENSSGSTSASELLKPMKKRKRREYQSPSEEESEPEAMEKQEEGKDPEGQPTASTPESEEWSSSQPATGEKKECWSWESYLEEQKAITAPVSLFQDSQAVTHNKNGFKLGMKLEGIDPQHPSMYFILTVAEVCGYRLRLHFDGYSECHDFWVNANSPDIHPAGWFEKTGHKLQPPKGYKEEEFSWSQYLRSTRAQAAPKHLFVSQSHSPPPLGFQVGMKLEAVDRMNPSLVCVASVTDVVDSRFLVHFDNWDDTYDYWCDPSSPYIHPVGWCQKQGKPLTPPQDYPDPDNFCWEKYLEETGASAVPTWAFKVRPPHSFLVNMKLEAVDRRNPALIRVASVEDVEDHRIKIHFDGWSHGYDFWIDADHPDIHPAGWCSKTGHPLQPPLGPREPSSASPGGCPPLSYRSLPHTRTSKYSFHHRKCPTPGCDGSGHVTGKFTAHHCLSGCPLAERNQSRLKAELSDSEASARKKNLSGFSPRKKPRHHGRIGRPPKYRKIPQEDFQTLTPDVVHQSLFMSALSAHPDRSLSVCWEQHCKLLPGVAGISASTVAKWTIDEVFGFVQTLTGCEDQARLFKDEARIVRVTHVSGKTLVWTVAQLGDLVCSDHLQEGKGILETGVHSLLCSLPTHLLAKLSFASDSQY
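Displacement of a biotinylated histone H3(1-15) peptide monomethylated at Lys9 (75 nM) from L3MBTL1 (50 nM) was measured by AlphaScreen after a 30 min room-temperature compound incubation; cefsulodin titration served as intraplate control.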
JMJD2A Tudor: JMJD2A Tudor domain (human) inhibition; AlphaScreen JMJD2A-Tudor / H3K4me3 peptide binding; actives 4.4% (n = 390,000); O75164; Potency, µM (doses to about 114 µM), for inactives: top-dose activity change, negative = inhibition, hits mostly inhibitors; AID 504339; also: % is scaled to controls: 0 for no effect and ±100 for the full control effect; nearly all actives have a fitted effect of over 50% in size
Sfp PPTase inh: Sfp phosphopantetheinyl transferase inhibition; Q9F4F7; actives 3.5% (n = 310,000); Biochemical Sfp PPTase activity, qHTS; Potency, µM, for the others: largest response in the series, negative = inhibition, usual class: inhibitors; AID 1490;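 also: the enzyme is Sfp with the accession as filed and its product quenches rhodamine fluorescence; 0% = enzyme reaction without inhibitor and -100% = no enzyme wells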
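Step 1, compound plus 15 nM Sfp-PPTase, 15 min, room temperature. Step 2, add rhodamine-CoA (5 uM) and BHQ-2-YbbR (12.5 uM). Step 3, read 525/598 nm fluorescence at 0 and 30 min.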
BAZ2B block: inhibitors of human BAZ2B bromodomain. Q9UIF8. actives 4.4% (n = 360,000). AlphaScreen BAZ2B-H3K14Ac peptide displacement. Potency, µM (doses to about 114 µM), without a hit: top-dose activity change, negative = inhibition, hits mostly inhibitors; also: % is scaled to controls: 0 for no effect and ±100 for the full control effect; nearly all actives have a fitted effect of over 60% in size
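Inhibition is scored as reduced AlphaScreen emission. The BAZ2B/b-H3(5-23)K14Ac complex (50 nM each) in PBS pH 7.4, 0.01% Tween-20 meets compound (up to 110 uM) for 30 min at RT before bead addition.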
Starred values were filed as active, the others as inactive; ? = inconclusive; . = not tested or not shown; ! = repeats disagree; [ ] = dose if it differs, or a comment. This is a sample that favours compounds with a hit; in the whole collection about 12% have one here. Calls follow the shape of the dose curve; as a rule, active = well fitted curve in the direction sought with a large enough effect; inconclusive = small, poorly fitted or top-dose-only effect, or another doubt; inactive = no such curve, though single readings can be large; an effect the other way counts as inactive or inconclusive. Potency is read from the fitted curve at half-maximal effect.

SMILES | HP1b chromo inh | G9a block | L3MBTL1 block | JMJD2A Tudor | Sfp PPTase inh | BAZ2B block
S=c1[nH]nc(CCc2ccccc2)n1Cc1ccccc1 | 20% | 3.5µM* | 2% | ? | -8% | 8%
COc1cc(OC)c(OC)cc1CN1CCc2nc(Nc3ccc4c(c3)OCCO4)ncc2C1 | -13% | 14µM* | . | 56µM* | . | 45µM*
COc1cc(OC)c(-c2sc(Nc3ccccc3)n[n+]2-c2ccc(F)cc2)cc1OC | 41% | -21% | -1% | -12% | 11% | -7%
CCOc1ccc(S(=O)(=O)NN=C2CCN(C(C)=O)CC2)cc1 | 37% | 50µM* | . | -12% | 13% | 2%
CCCCCCSc1cc(-c2nc3cc(C)ccn3c2NCCCC)ccc1OC | 26% | 8%[2.33 µM] | -9% | ? | . | -36%
COc1cc(C2CC(=O)Oc3c2c(=O)n(C)c2ccccc32)ccc1O (configuration not stated) | 19% | -47% | ? | -15% | 4% | -25%
Cc1ccc(N2CC(C(=O)Nc3ccc(Br)cc3)CC2=O)cc1 (configuration not stated) | 36% | -18%[59 µM] | . | -23% | . | -5%
Cc1cccnc1NC(=O)c1ccc(Br)o1 | 28% | -5% | 7% | -9% | . | 12%
c1ccc(CNc2nc3ccccc3n3cnnc23)nc1 | 27% | 45µM* | . | -13% | -16% | -10%
COc1cccc(-n2cc(C(=O)NCc3ccc(C)cc3)c3ccccc3c2=O)c1 | 60% | 12%[59 µM] | . | 4% | . | -3%
CCc1ccc(NC2=CC(=O)CC(c3ccco3)C2)cc1 (configuration not stated) | 8% | 50µM* | -7% | ? | ? | ?
O=C(O)c1ccc(N2CCCCC2)cc1 | 26% | 12%[59 µM] | . | -7% | -1% | 10%
O=C(O)C(Cc1ccnc2ccccc12)=NO | 25% | . | . | 3.2µM* | . | .
COc1ccc(-c2ccc(CCC(=O)O)n2CC(=O)Nc2cccc(C(F)(F)F)c2)cc1 | 2% | -51%[59 µM] | . | -31% | . | ?
Cc1ccc(C(=O)O)cc1NC(=S)NC(=O)c1ccc([N+](=O)[O-])c(C)c1 | 6% | 50µM* | 6% | -6% | ? | ?
O=S(=O)(O)c1cc(O)c2ccc(Nc3ccccc3)cc2c1 | ? | . | . | 2.8µM* | . | .
CC(=O)c1ccc(N2C(=O)C3C(C2=O)C(C(=O)c2ccc(Cl)cc2)N2CCCC32)cc1 (configuration not stated) | -16% | ? | . | -18%[11.4 µM] | 22µM* | ?
Cc1ccc(NC(=O)Cc2ccc(-n3c(C)nc4cccnc43)cc2)c(Cl)c1 | 48% | -3%[59 µM] | . | -6% | . | -16%
CN(Cc1ccco1)c1ccnc(-c2cccnc2)n1 | . | 8%[0.501 µM] | . | . | -16% | .
CCOC(=O)c1sc(N=NC2=C(O)CCCC2=O)c(C(=O)OCC)c1C | ? | 14µM* | 3.5µM* | 25µM* | -25% | 13µM*
Cc1ccc(C)c(Cn2c(=O)n(CCCC(=O)NCc3ccc4c(c3)OCO4)c(=O)c3sccc32)c1 | -1% | -1%[59 µM] | . | -15% | . | -7%
Cc1c(C)c2cccnc2c2ncccc12 | 33% | . | 0.79µM* | 10µM* | . | 5.6µM*
Cc1nc2ccc3nc(NC(=O)c4ccco4)sc3c2s1 | 124% | . | . | ? | . | .
CCOc1ccc(C2C(C(=O)/C=C/c3ccco3)=C(O)C(=O)N2CCN2CCOCC2)cc1OC (configuration not stated) | 19% | 45µM* | . | ? | 56µM* | .
CC(C)(Oc1ccc(Cl)cc1)C(=O)Nc1nnc2n1CCS2 | 11%[57 µM] | 21%[59 µM] | . | 79µM* | . | ?
SMILES | HP1b chromo inh | G9a block | L3MBTL1 block | JMJD2A Tudor | Sfp PPTase inh | BAZ2B block
O=[N+]([O-])c1ccc(OCc2n[nH]c(=S)n2-c2ccccc2)cc1 | 5% | 3.5µM* | -7% | 45µM* | -7% | -25%
COc1ccc(C(=O)N2CCC3(CCCN(Cc4nccs4)C3)CC2)cc1 | . | 1%[12.7 µM] | . | . | 1% | .
Cc1ccc(CNC(=O)CSc2ccc(-c3ccco3)nn2)cc1 | 17% | ? | -3% | -16% | -11% | 0%
O=C(O)C1Nc2c(Cl)cc(Cl)cc2C2C=CCC12 (configuration not stated) | 28µM* | . | 3.5µM* | 22µM* | ? | 25µM*
CCN1CCCc2cc(CN(CCN3CCOCC3)C(=S)Nc3cccc(Cl)c3)ccc21 | ? | ? | . | 11µM* | 14% | 7.1µM*
CCc1nccn1S(=O)(=O)c1ccc(OC)c(OC)c1 | 21% | -13% | . | -21% | 3% | 4%
COc1ccc(C2C=C(c3ccccc3)Nc3nc(NC(=O)/C=C/c4ccc(F)cc4)nn32)cc1 (configuration not stated) | 46% | -34%[59 µM] | . | -4% | . | -4%
FC(F)Oc1ccc(-c2csc(=Nc3cccnc3)n2CC2CCCO2)cc1 (configuration not stated) | ? | ? | -6% | -28%[57.1 µM] | 9% | 45µM*
COc1ccc(N2Cc3cccc(C(=O)Nc4cc(C)cc(C)c4)c3C2=O)cc1 | -1% | -30%[59 µM] | . | ? | . | ?

Screens as filed in PubChem BioAssay.
